target: TFEB; experiment: pooled miR-30 sensor sort-seq; sequence = guide strand; details: shRNA
Note: reference of the scale not given here.

Row | Sequence | sensor-assay potency score (higher = more potent)
1 | TACACATTCAGGTGGCTGCTGG | -0.605
2 | ATCTGTGAGCTCTCGCTTCTGG | -0.356
3 | TTCGCTAGGCAGCTCCTGCTTC | -0.419
4 | TCATTGATGTTGAACCTTCGTC | -0.00793
5 | TTGCAGGTCCTTCTGCATCCTC | -1.28
6 | TTGTTGGTCATCTCCAGGCGGC | -1.28
7 | TTGATGTTGAACCTTCGTCTCC | -0.765
8 | TAGCGTGTTGGGCATCTGCATT | -1.17
9 | TAGCAGTGAGTCGTCCAGGAGC | -1.35
10 | AAGGACATCGTCCAGACGCATA | -1.55
11 | TCTCCTTTCAATTAAGTTGTGA | -0.161

target: TFPI2; experiment: as above; details: shRNA

Row | Sequence | sensor-assay potency score (higher = more potent)
12 | TATAGGTGAAAGCATCACAGGT | -0.811
13 | TACAAGTAGCTTCATCTGGAAA | -1.17
14 | TTGTATTAATAAAAACTGGTGA | -0.407
15 | TCATCTTTTGGACTGTAGCAAA | -1.13
16 | TTAGATTAAAGAAATACTTTTC | -0.873
17 | TTATTCTTCAGATACAACCATA | -1.04
18 | TCTCACAAACAGTTGAACCATA | -1.02
19 | TAGGTGAAAGCATCACAGGTTC | -0.157
20 | TACCTGTCGTAGTAGTAACGGA | -0.941
21 | TTTATATCTTATGCATTGCAAG | -1.47
22 | TGTCGTAGTAGTAACGGAGAAG | -1.18
23 | TTGGATTAAAATAATAGCGAGT | -0.659

— the OligoGym collection
